Measurements from publication PMC7826789 (International Journal of Molecular Sciences, 2021).

How the values were obtained:
Conditions in all cases: Compound Concentration (nM):1000
PRKG1 = tested on: PRKG1
PRKG2 = tested on: PRKG2
PRKR = tested on: T1, PRKR
T1 construct: gene EIF2AK2

PRKX = tested on: PRKX
PRP4 = tested on: T2, PRP4
T2 construct: gene PRPF4B

PYK2 = tested on: T3, PYK2
T3 construct: gene PTK2B

QSK = tested on: T4, QSK
T4 construct: gene KIAA0999

RAF1 = tested on: RAF1
RET(M918T) = tested on: RET(M918T)
RET(V804L) = tested on: RET(V804L)
RET(V804M) = tested on: RET(V804M)
RET = tested on: RET
RIOK1 = tested on: RIOK1
RIOK2 = tested on: RIOK2
RIOK3 = tested on: RIOK3
RIPK1 = tested on: RIPK1
RIPK2 = tested on: RIPK2
RIPK4 = tested on: RIPK4
RIPK5 = tested on: T5, RIPK5
T5 construct: gene DSTYK

ROCK1 = tested on: ROCK1
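Note: KINOMEscan scanMAX binding as percent activity remaining versus control; lower means stronger binding.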

| Compound | Percent Control (PRKG1) [%] | Percent Control (PRKG2) [%] | Percent Control (PRKR) [%] | Percent Control (PRKX) [%] | Percent Control (PRP4) [%] | Percent Control (PYK2) [%] | Percent Control (QSK) [%] | Percent Control (RAF1) [%] | Percent Control (RET(M918T)) [%] | Percent Control (RET(V804L)) [%] | Percent Control (RET(V804M)) [%] | Percent Control (RET) [%] | Percent Control (RIOK1) [%] | Percent Control (RIOK2) [%] | Percent Control (RIOK3) [%] | Percent Control (RIPK1) [%] | Percent Control (RIPK2) [%] | Percent Control (RIPK4) [%] | Percent Control (RIPK5) [%] | Percent Control (ROCK1) [%] |
| --- | --- | --- | --- | --- | --- | --- | --- | --- | --- | --- | --- | --- | --- | --- | --- | --- | --- | --- | --- | --- |
| O=C(Nc1n[nH]c2nc(-c3ccc(O)cc3)c(Br)cc12)C1CC1 [SB-725317] | 100 | 97 | 59 | 100 | 100 | 100 | 100 | 46 | 100 | 100 | 96 | 100 | 55 | 82 | 56 | 100 | 100 | 90 | 100 | 100 |
| COc1cccc(-n2ncc3c(N/N=C/c4ccncc4)ncnc32)c1 [GW784752X] | 93 | 100 | 80 | 38 | 84 | 95 | 100 | 58 | 93 | 100 | 87 | 97 | 79 | 75 | 94 | 89 | 38 | 3.9 | 100 | 74 |
| C[C@@H](Oc1cc(-n2cnc3ccc(OC4CCN(C)CC4)cc32)sc1C(N)=O)c1ccccc1Cl [GSK579289A] | 100 | 65 | 80 | 74 | 100 | 86 | 85 | 100 | 99 | 100 | 84 | 99 | 13 | 91 | 34 | 89 | 87 | 33 | 93 | 87 |
| COc1cc2ncnc(Nc3ccc4c(cnn4Cc4ccccc4)c3)c2cc1OC.Cl [GW282449A] | 93 | 100 | 89 | 100 | 100 | 100 | 100 | 100 | 90 | 100 | 100 | 75 | 97 | 88 | 100 | 100 | 27 | 100 | 71 | 94 |
